Reference: PubChem BioAssay AID2314 (National Center for Advancing Translational Sciences (NCATS), 2010)
In all, about 300,000 compounds went through this assay and about 37,000 (12%) were called active. No stated cut-off is given here; in the data, active means max response mostly above about 13% (no sharp cut-off); inactive means mostly below about 14%. The sample as a whole holds a higher share of actives than the screen did.

experiment: Cycloheximide Counterscreen for Small Molecule Inhibitors of Shiga Toxin; conditions: cell reporter, cycloheximide protein synthesis inhibition counterscreen; hits give high values; further: read at 38.3 µM for the half of the compounds with a filed dose; 0% is about no effect

Compound | max response
S=c1[nH]nc(Nc2ccccc2)s1 | 1.07% (inactive)
N#Cc1c(-c2cccs2)nc(SCC(=O)c2ccc(Br)cc2)[nH]c1=O | 2.73% (inactive)
CC1(C)CCSC(/C=C/c2ccccc2)=N1 | 32.8% (active)
C/C(=N\NC(=O)COc1c(C)cccc1C)c1cccs1 | 6.57% (inactive)
Cc1ccc(-c2cc(C(=O)N/N=C/C=C/c3ccco3)c3ccccc3n2)cc1C | 26.2% (inactive)
Cn1c(=O)c2c(nc(N3CCCCCC3)n2CC(=O)c2ccc(Br)cc2)n(C)c1=O | 4.19% (inactive)
Oc1ccc(Br)cc1/C=N/Nc1ccccn1 | 41.6% (active)
CCCCc1nn(-c2ccccc2C(F)(F)F)c(=O)n1Cc1ccc(-c2ccccc2S(=O)(=O)NC(=O)c2sccc2C)cc1 | -3.92% (inactive)
Cc1cc([N+](=O)[O-])ccc1NC(=O)C1CCCO1 (configuration not stated) | 3.91% (inactive)
CCCNC(=O)CCc1c(C)nc2c(c(C)nn2-c2ccccc2)c1C | -1.68% (inactive)
Cc1nc(-c2ccccc2)sc1C(=O)/C=C/N(C)C | 45.3% (active)
CNC(=S)N/N=C/c1ccc(N2CCOCC2)s1 | 13.7% (inactive)
CCCOc1ccc(N/C=C/C(=O)C(C)(C)C)cc1 | 33% (active)
CC(C)COC(=O)c1ccc(NC(=O)C2C3C=CC(C3)C2C(=O)O)cc1 (configuration not stated) | 29% (active)
COc1cc(N=Cc2c(O)[nH]c3ccccc23)cc(OC)c1OC | 6.65% (inactive)
COc1ccc(CN2CCNC(=O)C2CC(=O)NCc2cn[nH]c2-c2ccccc2)c(F)c1 (configuration not stated) | -3.59% (inactive)
COc1cc([N+](=O)[O-])cc([N+](=O)[O-])c1NC(=O)N1CCOCC1 | -3.17% (inactive)
O=C(Nc1ccncc1)Nc1ccc(F)cc1 | 21.6% (active)
COC(=O)c1ccccc1N=Nc1c(C)[nH][nH]c1=O | -1.54% (inactive)
CCN(CC)C(=O)CSc1nnc(-c2cnccn2)n1-c1ccc(C)cc1 | 0.416% (inactive)
CC(C)N1C(=S)SC(C)(C)C1n1oc(=O)n(-c2ccc(Cl)c(Cl)c2)c1=O (configuration not stated) | -1.96% (inactive)
c1ccc2c(CSCc3nc4ccccc4[nH]3)cccc2c1 | 13.2% (active)

Compound | max response
CC1=NN(c2ccccc2)C(=O)C1C(=O)c1ccc([N+](=O)[O-])cc1 (configuration not stated) | 20.6% (inactive)
Cc1ccc(-n2ncc(C(=O)NC3CC3)c2C2CCN(C(=O)OC(C)(C)C)CC2)c(C)c1 | 5.17% (inactive)
Cc1ccc(S(=O)(=O)NCC(=O)N2CCOCCOCCOCCOCC2)cc1 | -3.49% (inactive)
CCO[C@@H]1OC(C(=O)NC2CC2)=C[C@H](C)[C@H]1CCCO | -1.17% (inactive)
COc1ccc(C(CNC(=O)c2cc3c(s2)CCCC3)N2CCOCC2)cc1 (configuration not stated) | 5.2% (inactive)
O=C(NCc1ccc(F)cc1)C1CCN(C(=O)Nc2ccc(F)cc2)CC1 | -0.971% (inactive)
O=C(NCCCN1CCOCC1)c1ccc2c(c1)N(Cc1cccc(F)c1)C(=O)c1ccccc1S2 | -7.81% (inactive)
Cc1cc(C(=O)COC(=O)CNC(=O)c2ccc(F)cc2)c(C)n1Cc1ccco1 | 106% (active)
O=c1c2c3c(sc2n(CCN2CCCC2)c(=O)n1Cc1ccccc1)CCCCC3 | -3.62% (inactive)
Cc1cc(NC(=O)Nc2ccc(Cl)cc2)n(-c2ccccc2)n1 | 1.95% (inactive)
Cc1cc(-c2ccc(C)c(S(=O)(=O)NCCCN(Cc3ccccc3)C(C)C)c2)on1 | -2.55% (inactive)
CC(=O)NC(=S)NNC(=O)c1ccc(Br)cc1 | 12.5% (inactive)
CCCc1ccc(OCCNC(=O)c2ccco2)cc1 | 37.4% (active)
CC(C)S(=O)(=O)c1csc(NC(=O)Nc2ccc(Cl)cc2)c1Cl | 17.4% (active)
Cc1cc(C(=O)N/N=C/c2cc([N+](=O)[O-])cc(C)c2O)n[nH]1 | 4.92% (inactive)
C=CCc1c(C)nc2cc(-c3ccccc3)[nH]n2c1=O | 37% (active)
CC(C)(C)c1ccc(NC(=O)NCc2ccco2)cc1 | 47.3% (active)
Cc1ccc(CCCOC(=O)C[N+]2(C)CCCC2)cc1 | -2.71% (inactive)
Cc1cc(F)ccc1S(=O)(=O)N1CCCOC1CNC(=O)C(=O)NCCC1=CCCCC1 (configuration not stated) | -4.9% (inactive)
CCc1ccccc1NC(=O)c1cc(-c2ccc3c(c2)OCO3)on1 | 4.1% (inactive)
Cc1cc(C)cc(NC(=S)NCc2ccc(F)cc2)c1 | -3.19% (inactive)
O=C(CSc1nc2ccccc2[nH]1)Nc1nc(-c2ccccc2)c(-c2ccccc2)o1 | 0.677% (inactive)

Compound | max response
CCN(CC)CCN(C(=O)c1ccc(N2C(=O)CCC2=O)cc1)c1nc2cc3c(cc2s1)OCO3 | 14.3% (inactive)
Cc1ccc(C)c(NC(CC(=O)c2ccccc2)C(=O)OCC(=O)c2cccs2)c1 (configuration not stated) | -1.02% (inactive)
Cc1cc(N2CCN(c3ccc(F)cc3)CC2)n2ncnc2n1 | 1.63% (inactive)
Cc1cc(Cl)ccc1OCCCC(=O)NCc1ccncc1 | 2.81% (inactive)
COc1cccc(CNC(=O)Cn2c(=O)oc3cc(S(=O)(=O)N4CCCCC4)ccc32)c1 | 9.69% (inactive)
COc1ccc(CNc2nccs2)cc1 | 15.6% (active)
Cc1ccccc1CN1CCN(C(=O)c2cccc(F)c2)CC1 | -3.46% (inactive)
CCn1c(=O)c2ccccc2n(CC(=O)N2CCCc3ccccc32)c1=O | -2.55% (inactive)
COc1ccc2c(c1)C(=C(C#N)C#N)C(=O)N2CCc1ccccc1 | 13.7% (active)
COc1cc(/C=N/n2c(C)n[nH]c2=S)ccc1OCc1ccccc1 | 25.8% (active)
CC(=O)c1ccc(-c2nnc(CCC(=O)N(C)Cc3cnc4ccccn34)o2)s1 | 8.64% (inactive)
O=C(O)CCn1cc(/C=C/C(=O)c2ccc(Cl)cc2)c(-c2cccc(Br)c2)n1 | 0.455% (inactive)
COc1ccc(C(=O)CC(=O)C(=O)Nc2cc([N+](=O)[O-])ccc2OC)cc1 | -2.37% (inactive)
CC(c1ccccc1)n1c(NCCCn2ccnc2)nc2c1c(=O)[nH]c(=O)n2C (configuration not stated) | -2.03% (inactive)
COc1ccc(CCNC(=O)c2cnc(Cl)c(Cl)c2)cc1 | 6.51% (inactive)
O=C(c1ccco1)N1CCN(C(=O)C2CC(c3ccc(F)cc3)=NO2)CC1 (configuration not stated) | -6.02% (inactive)
Cc1nn(CC(=O)Nc2nc3ccccc3s2)c(C)c1[N+](=O)[O-] | 16.7% (inactive)
c1ccc(-n2ncc3c2ncn2c(C4CCCCC4)nnc32)cc1 | -1.23% (inactive)
COc1cccc(/C=N/NC(=O)c2[nH]nc3c2CCc2ccccc2-3)c1O | 6.14% (inactive)
COc1ccc(OC)c(-c2csc(NC(=O)C3=NNC(=O)CC3)n2)c1 | 9% (inactive)
Cc1ccc(Cl)cc1NC(=O)C1CCN(S(C)(=O)=O)CC1 | 8.41% (inactive)
S=C1NC(c2ccccc2)=NCN1c1ccc(Br)cc1 | 11.3% (inactive)

Compound | max response
C=CCn1c(SCn2nnc3ccccc3c2=O)nnc1-c1ccc(Cl)cc1 | 8.6% (inactive)
CCOC(=O)Cc1csc(SCC(=O)NC(C)C23CC4CC(CC(C4)C2)C3)n1 (configuration not stated) | -2.6% (inactive)
COc1ccccc1/C=N\Nc1cc(C)nc(-n2nc(C)cc2C)n1 | -2.45% (inactive)
OC(CNC1CCCC1)COc1ccc(F)cc1 (configuration not stated) | -1.08% (inactive)
COc1cccc(NC(=O)COC(=O)CCOc2ccccc2OC)c1 | -1.24% (inactive)
NS(=O)(=O)c1ccccc1NC(=O)c1c(O)c2ccccc2[nH]c1=O | 41.2% (active)
O=C(N/N=C/c1cccc(OCc2ccccc2)c1)c1ccc(Br)o1 | 47.1% (active)
Cc1ccc(C(=O)Nc2ccc(C)c(S(=O)(=O)N(C)C)c2)s1 | 73.5% (active)
O=C(CSc1nc2ccc([N+](=O)[O-])cc2[nH]1)c1ccc(Cl)cc1 | 3.9% (inactive)
CC(C)(O)C#Cc1ccc(CN2CCC(CO)(CCc3ccccc3)CC2)cc1 | -2.91% (inactive)
NC(=O)c1ccc(Nc2ccc3nonc3c2[N+](=O)[O-])cc1 | 6% (inactive)
C=CCSC(CC)(CC)C(N)=O | -2.64% (inactive)
CCN(CC)c1ccc(C(=O)Nn2c(C)nc3ccccc3c2=O)cc1 | -2.07% (inactive)
COc1ccc(CCn2c(=N)c(C(=O)NCC3CCCO3)cc3c(=O)n4cccc(C)c4nc32)cc1OC (configuration not stated) | -4.64% (inactive)
O=C(COC(=O)c1ccc(Oc2ccccc2)cc1)Nc1nnc(-c2ccccc2)o1 | 13.5% (inactive)
Cc1ccc(S(=O)(=O)c2c(COC(=O)c3cccc(Cl)c3)c(-c3ccccc3)nn2C)cc1 | -6.17% (inactive)
NC(=O)c1sc2nc3c(c(-c4ccccc4)c2c1N)CCC3 | -2.08% (inactive)
COc1ccc(C(CCN(Cc2ccc(OC)c(OC)c2)C(=O)CCl)c2ccccc2)cc1 (configuration not stated) | -1.89% (inactive)
C=CCOC(=O)C1=C(C)N=C2SCCC(=O)N2C1/C=C/c1ccccc1OC (configuration not stated) | -1.27% (inactive)
Cc1c(N=Nc2ccc(N(C)C)cc2)c(=O)n(-c2ccccc2)n1C | 24.4% (active)
O=C(Nc1nnc(C2=COCCO2)o1)c1ccc([N+](=O)[O-])s1 | -2.32% (inactive)
Oc1oc(-c2ccccc2Br)nc1/C=N/c1ccccn1 | 34.5% (active)

Compound | max response
CCOc1cc2[nH]c(=S)n(Cc3ccc(C(=O)N4CCN(C)CC4)cc3)c(=O)c2cc1OCC | -1.74% (inactive)
Cc1occc(=O)c1OCc1ccc(F)cc1 | 5.09% (inactive)
CC(CCc1ccccc1)NC(=O)c1ccc(Br)o1 (configuration not stated) | 5.6% (inactive)
Cc1ccc(C)c(NC(=O)CCC(=O)NNC(=O)c2cccs2)c1 | 5.25% (inactive)
O=C(Nc1ccccc1Cl)O/N=C(/c1ccccc1)c1ccccn1 | -2.08% (inactive)
CCN(CC)C(=O)CSc1nnc(-c2cccc(OC)c2)o1 | 41% (active)
CC1CCN(C(=O)c2ccc3c(c2)NC(=O)CN3)CC1 | -6.43% (inactive)
CCOC(=O)CN(C)S(=O)(=O)c1ccc(-c2cc(C(=O)OC)sc2C(F)(F)F)cc1 | 4.79% (inactive)
CCOc1ccc2c(c1)c(=O)c(S(=O)(=O)c1ccc(C)cc1)cn2CC | -0.573% (inactive)
COc1ccc(NC(=O)COc2ccc(C(=O)c3ccc(F)cc3)cc2)cc1S(N)(=O)=O | -1.97% (inactive)
NS(=O)(=O)c1ccc(CCNC(=O)CNC(=O)Cc2ccccc2)cc1 | 4.6% (inactive)
c1ccc(-c2cc(-c3ccccc3)[nH]n2)cc1 | 36.7% (active)
Cc1ccc(OCC(=O)Nc2nnc(-c3ccco3)s2)cc1 | -1.91% (inactive)
Cc1cccc(N2C(=O)C3C(c4ccccc4)OC4(C(=O)c5ccccc5C4=O)C3C2=O)c1 (configuration not stated) | 7.54% (inactive)
CC1CCCN(CC(O)COc2ccc3c(c2)OCO3)C1 (configuration not stated) | 4.28% (inactive)
C=C1CCN(C(CC(C)C)C(=O)NCc2cc(OC)c(OC)c(OC)c2)S(=O)(=O)c2ccccc21 (configuration not stated) | -2.25% (inactive)
COc1ccc(Cc2n[nH]c(=S)n2NC(=O)Nc2ccc(C)cc2)cc1 | 37.1% (active)
CCOC(=O)c1c(C)[nH]c2c1-c1ccccc1C(=O)C2=O | 12.4% (inactive)
O=C(CSCc1ccc([N+](=O)[O-])cc1)Nc1cccc(C(=O)Nc2ccccc2C(=O)O)c1 | -3.69% (inactive)
